# Several values for one entry are separate records, joined by “and”; a condition that tells them apart may be missing. Equal values may be shown once. Values without a mark were called inactive. Records with an inconclusive call do not appear. Entries that show only a call come without a potency. Activity calls are given as the source filed them. Unless noted, calls follow the shape of the dose curve; as a rule, active = well fitted curve in the direction sought with a large enough effect in the repeat runs; inconclusive = weak or mixed curves; inactive = no such curve, though single readings can be large; an effect the other way counts as inactive or inconclusive.
# Assays:
# [1] = Caspase-3/7 induction in HepG2 cells by small molecules, qHTS assay (AID 1346978); also: nearly all actives have a fitted effect of over 15% in size
# Method in brief: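 Wild-type HepG2 cells (2,000/well) were settled 5 h at 37 C, 5% CO2, then exposed to compounds in DMSO for 17 h. Caspase-3/7 activity was read by luminescence 30 min after adding Caspase-Glo 3/7 reagent at room temperature.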
# [2] = Caspase-3/7 induction in CHO-K1 cells by small molecules, qHTS cell viability counter screen (AID 1346979); also: nearly all actives have a fitted effect of over 35% in size
# Method in brief: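 Multiplexed with Caspase-Glo 3/7 in CHO-K1 cells, this counter screen added CellTiter-Fluor after 16hr of compound exposure and recorded fluorescence 1hr later.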
# [3] = Caspase-3/7 induction in CHO-K1 cells by small molecules, qHTS assay (AID 1346980); also: nearly all actives have a fitted effect of over 15% in size
# Method in brief: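 Wild-type cells were seeded at 1,500 per well and settled 5 hr at 37 C, 5% CO2, then exposed to DMSO-dissolved compounds for 17 hr. Caspase-Glo 3/7 reagent was added, and luminescence was read after 30min at room temperature.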
# [4] = Caspase-3/7 induction in HepG2 cells by small molecules, qHTS cell viability counter screen (AID 1346981); also: series mostly up to about 92 µM; nearly all actives have a fitted effect of over 30% in size
# Method in brief: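 Viability determined by CellTiter-Fluor fluorescence in HepG2 wells also used for the luminescent Caspase-Glo 3/7 read. Compounds were present for 16 hr at 37 C, 5% CO2 before reagent addition.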
# [5] = biological target: Nuclear receptor subfamily 1 group I member 2 (Rattus norvegicus) (UniProt Q9R1A7); assay: Rat pregnane X receptor (rPXR) activation by small molecules, qHTS assay (AID 1346983); settings: rPXR luciferase reporter cells, One-Glo luminescence, 24 h; stronger effect = higher value; also: nearly all actives have a fitted effect of over 20% in size
# Method in brief: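 Cell-based rPXR luciferase reporter assay, 2,000 cells per well, rested 5hr at 37 C before compound addition in DMSO, then 24 hr at 37 C. One-Glo reagent was added and luminescence read after 30 min at room temperature.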
# [6] = biological target: Nuclear receptor subfamily 1 group I member 2 (Homo sapiens) (UniProt O75469); assay: CYP3A4 induction through human pregnane X receptor (PXR) by small molecules, qHTS assay (AID 1346984); also: potency is read from the fitted curve at half-maximal effect; nearly all actives have a fitted effect of over 40% in size
# Nuclear receptor subfamily 1 group I member 2 (Homo sapiens), sequence (O75469 whole entry, looked up): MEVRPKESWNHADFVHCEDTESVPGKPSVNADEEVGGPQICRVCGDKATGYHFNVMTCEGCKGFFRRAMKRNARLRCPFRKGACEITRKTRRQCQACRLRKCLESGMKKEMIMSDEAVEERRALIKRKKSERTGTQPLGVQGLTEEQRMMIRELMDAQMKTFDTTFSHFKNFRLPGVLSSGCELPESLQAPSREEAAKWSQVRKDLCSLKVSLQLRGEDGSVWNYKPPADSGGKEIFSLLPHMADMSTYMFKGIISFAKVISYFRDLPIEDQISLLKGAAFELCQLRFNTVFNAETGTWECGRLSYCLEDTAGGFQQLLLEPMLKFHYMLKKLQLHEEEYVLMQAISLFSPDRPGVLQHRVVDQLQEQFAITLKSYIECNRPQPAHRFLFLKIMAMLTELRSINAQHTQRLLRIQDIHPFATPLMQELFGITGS
# Method in brief: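 Readings come from a luciferase reporter: DPX-2 cells, which are HepG2 cotransfected with PXR and a CYP3A4-promoter construct, were exposed to test compounds for 24 h at 37C before One-Glo detection.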
# [7] = biological target: Nuclear receptor subfamily 1 group I member 2 (Homo sapiens) (UniProt O75469); assay: Human pregnane X receptor (PXR) activation by small molecules, qHTS assay (AID 1346985); also: nearly all actives have a fitted effect of over 40% in size
# Method in brief: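 DPX-2 cells (HepG2 co-transfected with a PXR response element and a CYP3A4-promoter luciferase construct) were seeded at 2,000 per well, rested 5 hr at 37C, then exposed to DMSO-dissolved compounds for 24 hr. Activation was read as luciferase luminescence.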
# [8] = biological target: Acetylcholinesterase (Homo sapiens) (UniProt P22303); assay: Acetylcholinesterase (AChE) small molecule antagonists: colormetric cell-based qHTS assay (AID 1347395; calls by dose curve; also: nearly all actives have a fitted effect of over 30% in size; also: potency is read from the fitted curve at half-maximal effect)
# Acetylcholinesterase (Homo sapiens), sequence (P22303 whole entry, looked up): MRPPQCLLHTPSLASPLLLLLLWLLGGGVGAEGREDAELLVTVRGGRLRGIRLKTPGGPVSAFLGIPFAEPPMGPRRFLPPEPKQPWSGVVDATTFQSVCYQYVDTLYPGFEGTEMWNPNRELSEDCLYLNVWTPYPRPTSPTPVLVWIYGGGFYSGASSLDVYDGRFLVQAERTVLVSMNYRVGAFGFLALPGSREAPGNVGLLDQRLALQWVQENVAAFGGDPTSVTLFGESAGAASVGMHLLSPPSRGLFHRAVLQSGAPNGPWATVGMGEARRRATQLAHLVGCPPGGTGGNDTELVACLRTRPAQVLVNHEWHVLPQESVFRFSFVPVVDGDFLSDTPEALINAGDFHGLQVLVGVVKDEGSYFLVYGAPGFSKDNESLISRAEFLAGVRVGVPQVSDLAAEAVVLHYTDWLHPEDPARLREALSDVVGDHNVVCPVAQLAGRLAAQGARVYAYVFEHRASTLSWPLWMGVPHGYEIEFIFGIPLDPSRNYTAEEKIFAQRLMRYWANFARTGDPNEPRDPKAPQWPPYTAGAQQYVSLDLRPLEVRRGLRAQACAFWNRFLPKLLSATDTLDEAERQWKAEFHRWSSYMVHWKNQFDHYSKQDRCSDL
# Method in brief: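 In this cell-based qHTS, attached SH-SY5Y cells were treated with test chemicals for 30 min, after which acetylthiocholine hydrolysis was followed by DTNB colour development over 90 min at 37 C.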
# [9] = biological target: Acetylcholinesterase (Homo sapiens) (UniProt P22303); assay: Acetylcholinesterase (AChE) small molecule antagonists: fluorescence cell-based qHTS assay (AID 1347398; calls by dose curve; also: nearly all actives have a fitted effect of over 50% in size; also: potency is read from the fitted curve at half-maximal effect); settings: Potency: AChE activity; outcome: AChE activity
# Method in brief: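 Thiocholine generated from acetylthiocholine by SH-SY5Y cell AChE is detected with Thiolite Green (Ex/Em 490/520 nm) after 40 min at room temperature, following 30 min compound pretreatment at 37 C.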
# [10] = biological target: Acetylcholinesterase (Homo sapiens) (UniProt P22303); assay: Acetylcholinesterase (AChE) small molecule antagonists: enzyme-based qHTS assay with human liver microsomes (AID 1347399; calls by dose curve; also: nearly all actives have a fitted effect of over 60% in size; also: potency is read from the fitted curve at half-maximal effect); settings: Potency: qHTS inhibition; outcome: qHTS inhibition
# Method in brief: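 Recombinant human AChE (50 mU/mL in the enzyme mix) and human liver microsomes (0.25 mg/mL final) were preincubated with compound and NADPH (0.25 mg/mL final) for 30 min at 37 C. Acetylthiocholine/DTNB was then added; thiocholine was read colorimetrically after 10 min at room temperature.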
# [11] = biological target: Cytochrome P450 2D6 (Homo sapiens) (UniProt P10635); assay: Cytochrome P450 Family 2 Subfamily D Member 6 (CYP2D6) small molecule antagonists: luciferase reporter qHTS assay (AID 1671196); also: nearly all actives have a fitted effect of over 50% in size; also: potency is read from the fitted curve at half-maximal effect
# Cytochrome P450 2D6 (Homo sapiens), sequence (P10635 whole entry, looked up): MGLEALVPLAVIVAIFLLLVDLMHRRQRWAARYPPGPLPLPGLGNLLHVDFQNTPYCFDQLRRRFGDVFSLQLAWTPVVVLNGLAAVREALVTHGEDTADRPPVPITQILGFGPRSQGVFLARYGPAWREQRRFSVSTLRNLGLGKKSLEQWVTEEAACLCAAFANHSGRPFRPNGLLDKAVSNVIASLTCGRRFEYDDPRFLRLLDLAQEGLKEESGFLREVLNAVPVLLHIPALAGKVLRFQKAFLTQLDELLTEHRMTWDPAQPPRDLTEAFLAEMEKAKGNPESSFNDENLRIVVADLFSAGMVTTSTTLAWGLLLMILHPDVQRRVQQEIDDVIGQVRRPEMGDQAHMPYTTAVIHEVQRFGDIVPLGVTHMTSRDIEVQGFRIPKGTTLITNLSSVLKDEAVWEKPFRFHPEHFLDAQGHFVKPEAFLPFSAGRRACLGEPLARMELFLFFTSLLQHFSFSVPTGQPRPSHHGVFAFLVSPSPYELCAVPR
# Method in brief: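 Each well received CYP2D6 with its proluciferin substrate and chemical, sat 10 min, then got NADPH regeneration solution for 1 h at room temperature. Luminescence in RLU served as the activity measure.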
# [12] = biological target: Cytochrome P450 2C19 (Homo sapiens) (UniProt P33261); assay: Cytochrome P450 Family 2 Subfamily C Member 19 (CYP2C19) small molecule antagonists: luciferase reporter qHTS assay (AID 1671197); also: nearly all actives have a fitted effect of over 65% in size; also: potency is read from the fitted curve at half-maximal effect
# Cytochrome P450 2C19 (Homo sapiens), sequence (P33261 whole entry, looked up): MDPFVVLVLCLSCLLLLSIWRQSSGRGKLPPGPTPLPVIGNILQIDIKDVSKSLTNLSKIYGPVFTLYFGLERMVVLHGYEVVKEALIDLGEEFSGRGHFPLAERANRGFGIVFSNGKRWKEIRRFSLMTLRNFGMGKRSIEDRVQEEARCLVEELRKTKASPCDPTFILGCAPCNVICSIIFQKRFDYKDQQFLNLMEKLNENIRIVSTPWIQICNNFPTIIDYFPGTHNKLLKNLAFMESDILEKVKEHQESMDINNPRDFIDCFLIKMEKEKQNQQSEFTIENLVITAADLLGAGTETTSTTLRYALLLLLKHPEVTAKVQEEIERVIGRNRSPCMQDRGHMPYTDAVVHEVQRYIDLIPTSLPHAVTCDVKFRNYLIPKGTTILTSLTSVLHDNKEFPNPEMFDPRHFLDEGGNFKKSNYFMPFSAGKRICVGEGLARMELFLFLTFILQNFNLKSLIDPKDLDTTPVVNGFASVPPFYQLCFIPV
# Method in brief: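 Relative luminescence units recorded 20 min after the detection reagent stopped a 1 h, 37C CYP2C19 reaction on proluciferin substrate, which was started by NADPH regeneration following 10 min room-temperature compound preincubation; ketoconazole positive control.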
# [13] = biological target: Cytochrome P450 2C9 (Homo sapiens) (UniProt P11712); assay: Cytochrome P450 Family 2 Subfamily C Member 9 (CYP2C9) small molecule antagonists: luciferase reporter qHTS assay (AID 1671198); also: nearly all actives have a fitted effect of over 50% in size; also: potency is read from the fitted curve at half-maximal effect
# Cytochrome P450 2C9 (Homo sapiens), sequence (P11712 whole entry, looked up): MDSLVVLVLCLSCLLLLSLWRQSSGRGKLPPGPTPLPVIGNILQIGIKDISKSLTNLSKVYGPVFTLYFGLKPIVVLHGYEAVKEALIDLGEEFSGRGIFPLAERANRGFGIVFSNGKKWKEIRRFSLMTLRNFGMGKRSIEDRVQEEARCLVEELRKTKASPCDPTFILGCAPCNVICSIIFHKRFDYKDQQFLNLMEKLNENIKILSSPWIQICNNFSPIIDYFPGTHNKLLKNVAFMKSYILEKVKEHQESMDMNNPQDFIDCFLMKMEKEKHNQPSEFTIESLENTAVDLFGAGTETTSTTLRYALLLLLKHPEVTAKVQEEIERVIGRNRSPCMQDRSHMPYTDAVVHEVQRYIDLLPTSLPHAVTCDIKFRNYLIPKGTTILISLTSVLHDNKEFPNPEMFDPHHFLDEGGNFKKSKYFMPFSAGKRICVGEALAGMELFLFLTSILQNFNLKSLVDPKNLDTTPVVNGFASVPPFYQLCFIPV
# Method in brief: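 CYP2C9 activity was measured with a P450-Glo proluciferin substrate. Enzyme–substrate mix was held with compound for 10 min at room temperature, then NADPH regeneration solution was added for 1 h at 37C. Luciferin product was read as luminescence.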
# [14] = biological target: Voltage-gated inwardly rectifying potassium channel KCNH2 (Homo sapiens) (UniProt Q12809); assay: Human Ether-a-go-go-Related Gene (hERG) channel small molecule antagonists: fluorescence cell-based qHTS assay (AID 1671200);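 also: hERG-expressing U2OS cells given a thallium stimulus after FluxOR II dye loading; series mostly up to about 77 µM; nearly all actives have a fitted effect of over 50% in size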
# Voltage-gated inwardly rectifying potassium channel KCNH2 (Homo sapiens), sequence (Q12809 whole entry, looked up): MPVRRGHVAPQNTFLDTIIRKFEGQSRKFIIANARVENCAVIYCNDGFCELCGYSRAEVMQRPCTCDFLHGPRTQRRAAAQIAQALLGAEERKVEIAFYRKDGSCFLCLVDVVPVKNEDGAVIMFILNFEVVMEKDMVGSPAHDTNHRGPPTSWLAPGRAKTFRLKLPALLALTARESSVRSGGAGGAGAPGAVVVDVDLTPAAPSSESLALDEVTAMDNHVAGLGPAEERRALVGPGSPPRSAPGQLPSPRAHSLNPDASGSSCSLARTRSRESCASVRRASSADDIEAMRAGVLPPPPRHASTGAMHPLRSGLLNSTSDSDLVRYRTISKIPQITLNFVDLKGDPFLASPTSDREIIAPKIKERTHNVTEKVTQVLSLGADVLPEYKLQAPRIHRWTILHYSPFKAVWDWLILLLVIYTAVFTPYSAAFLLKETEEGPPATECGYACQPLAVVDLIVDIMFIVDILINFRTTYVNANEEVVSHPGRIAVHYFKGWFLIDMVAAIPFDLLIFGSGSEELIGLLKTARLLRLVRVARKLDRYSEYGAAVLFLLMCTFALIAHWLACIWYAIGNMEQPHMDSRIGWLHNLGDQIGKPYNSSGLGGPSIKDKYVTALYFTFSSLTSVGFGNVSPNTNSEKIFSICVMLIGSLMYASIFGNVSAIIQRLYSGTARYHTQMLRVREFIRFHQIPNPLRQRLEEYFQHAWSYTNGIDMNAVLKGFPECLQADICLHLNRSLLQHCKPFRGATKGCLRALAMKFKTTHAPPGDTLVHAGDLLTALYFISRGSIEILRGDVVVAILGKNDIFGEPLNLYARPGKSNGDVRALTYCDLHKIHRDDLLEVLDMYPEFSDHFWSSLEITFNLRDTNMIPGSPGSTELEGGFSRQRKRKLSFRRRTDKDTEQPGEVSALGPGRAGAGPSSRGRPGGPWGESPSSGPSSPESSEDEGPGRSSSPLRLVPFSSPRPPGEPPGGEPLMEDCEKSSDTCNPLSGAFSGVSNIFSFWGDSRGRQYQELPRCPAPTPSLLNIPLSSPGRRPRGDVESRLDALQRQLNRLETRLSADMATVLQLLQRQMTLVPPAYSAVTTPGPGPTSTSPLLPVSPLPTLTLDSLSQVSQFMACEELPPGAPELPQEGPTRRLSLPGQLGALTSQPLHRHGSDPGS
# Method in brief: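 Cell line hERG-U2OS; dye FluxOR II, 1 h RT dark; Tl+ stimulus; ex 480/em 540 nm, read each second for 2 min.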
# [15] = biological target: Nuclear receptor subfamily 1 group I member 2 (Homo sapiens) (UniProt O75469); assay: Human pregnane X receptor (PXR) small molecule agonists, qHTS assay (AID 1346982); also: nearly all actives have a fitted effect of over 35% in size; also: potency is read from the fitted curve at half-maximal effect
# Method in brief: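 Compound-induced hPXR transactivation of a CYP3A4 luciferase reporter was scored in HepG2 PXR-Luc cells over 24 hr at 37 C, 5% CO2, by luminescence.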
# [16] = biological target: Cytochrome P450 3A4 (Homo sapiens) (UniProt P08684); assay: Cytochrome P450 Family 3 Subfamily A Member 4 (CYP3A4) small molecule antagonists: luciferase reporter qHTS assay (AID 1671201)
# Cytochrome P450 3A4 (Homo sapiens), sequence (P08684 whole entry, looked up): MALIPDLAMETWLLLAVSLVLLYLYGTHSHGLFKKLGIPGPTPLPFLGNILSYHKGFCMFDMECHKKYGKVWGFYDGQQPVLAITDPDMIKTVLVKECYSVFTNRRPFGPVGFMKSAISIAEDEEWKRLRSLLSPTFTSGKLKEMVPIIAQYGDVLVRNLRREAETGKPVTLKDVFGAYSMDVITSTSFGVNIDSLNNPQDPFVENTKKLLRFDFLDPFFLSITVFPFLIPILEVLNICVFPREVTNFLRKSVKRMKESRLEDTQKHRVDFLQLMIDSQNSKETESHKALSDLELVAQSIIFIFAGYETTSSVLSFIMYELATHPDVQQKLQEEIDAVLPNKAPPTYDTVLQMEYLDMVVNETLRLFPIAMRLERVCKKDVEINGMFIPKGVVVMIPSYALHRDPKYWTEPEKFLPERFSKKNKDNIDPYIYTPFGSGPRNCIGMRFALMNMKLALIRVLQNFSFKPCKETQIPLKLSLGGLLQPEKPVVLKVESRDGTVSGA
# Method in brief: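 Room-temperature assay throughout: 10 min compound–enzyme/substrate preincubation, 1 h reaction after NADPH regeneration solution, 20 min detection. Luciferin formed from proluciferin substrate is quantified by luminescence.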
# [17] = biological target: Acetylcholinesterase (Homo sapiens) (UniProt P22303); assay: Acetylcholinesterase (AChE) small molecule antagonists: enzyme-based qHTS assay (AID 1347397; calls by dose curve; also: nearly all actives have a fitted effect of over 55% in size; also: potency is read from the fitted curve at half-maximal effect); settings: Potency: AChE enzyme activity inhibition; outcome: AChE enzyme activity inhibition
# Method in brief: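 Human recombinant acetylcholinesterase; substrate acetylthiocholine; thiocholine quantified with DTNB (colorimetric). Compound preincubation 30 min RT; reaction 10 min RT.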
# [18] = biological target: Cytochrome P450 1A2 (Homo sapiens) (UniProt P05177); assay: Cytochrome P450 Family 1 Subfamily A Member 2 (CYP1A2) small molecule antagonists: luciferase reporter qHTS assay (AID 1671199); also: nearly all actives have a fitted effect of over 50% in size; also: potency is read from the fitted curve at half-maximal effect
# Cytochrome P450 1A2 (Homo sapiens), sequence (P05177 whole entry, looked up): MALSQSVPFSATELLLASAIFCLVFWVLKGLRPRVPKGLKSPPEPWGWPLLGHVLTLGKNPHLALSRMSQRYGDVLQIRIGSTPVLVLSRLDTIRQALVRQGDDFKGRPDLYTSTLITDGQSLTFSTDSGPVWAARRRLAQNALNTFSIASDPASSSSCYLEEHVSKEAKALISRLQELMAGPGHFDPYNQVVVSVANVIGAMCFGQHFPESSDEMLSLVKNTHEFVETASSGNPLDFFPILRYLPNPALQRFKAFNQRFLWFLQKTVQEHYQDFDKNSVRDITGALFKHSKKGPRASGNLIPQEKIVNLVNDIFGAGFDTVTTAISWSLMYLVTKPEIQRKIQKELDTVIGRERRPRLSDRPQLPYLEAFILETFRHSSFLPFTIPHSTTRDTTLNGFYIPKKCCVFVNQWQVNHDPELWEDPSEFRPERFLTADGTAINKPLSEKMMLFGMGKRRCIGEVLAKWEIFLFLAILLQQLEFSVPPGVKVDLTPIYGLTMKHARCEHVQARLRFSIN
# Method in brief: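 Enzymatic CYP1A2 assay, human, luminescent: 10 min compound–enzyme–substrate preincubation, 1 h NADPH-dependent turnover, 20 min detection step, room temperature throughout. Reduced light indicates lower CYP1A2 activity.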
Structure (SMILES),outcome [1],Potency [2],outcome [3],Potency [4],max activation [5] [%],Potency [6],Potency [7],Potency [8],Potency [9],Potency [10],Potency [11],Potency [12],Potency [13],Potency [14],Potency [15],Potency [16],Potency [17],Potency [18]
N[C@@H](Cc1ccc(Oc2cc(I)c(O)c(I)c2)c(I)c1)C(=O)O,inactive,inactive,inactive,inactive,-1.02,14.1 µM (active),inactive,inactive,inactive,inactive,inactive,inactive,11 µM (active),inactive,–,–,–,–
O=C(O)C(Br)(Br)Br,inactive,inactive,inactive,inactive,–,–,–,inactive,inactive,inactive,inactive,31.7 µM (active),inactive,inactive,inactive,inactive,–,–
Oc1ccc(Cc2ccc(O)cc2)cc1,inactive,inactive,inactive,inactive,–,–,–,inactive,inactive,inactive,–,inactive,inactive,inactive,54.9 µM (active),inactive,–,–
C/C(=N\NC(=O)Nc1cc(F)cc(F)c1)c1ncccc1C(=O)O,inactive,inactive,inactive,inactive,–,–,–,inactive,inactive,inactive,inactive,–,10 µM (active) and 12.6 µM (active),inactive,inactive,inactive,–,–
CCC(CC)(CNC(=O)CCCO)c1cccc(OC)c1,inactive,inactive,inactive,inactive,–,–,–,–,inactive,inactive,–,7.76 µM (active),–,inactive,inactive,–,inactive,inactive
CNC(=O)Oc1ccccc1C(C)C,inactive,inactive,inactive,inactive,–,–,–,–,4.48 µM (active),56.4 µM (active),inactive,39.9 µM (active),–,inactive,inactive,inactive,7.96 µM (active),–
CCN(CC)C1CCCCC1,inactive,inactive,inactive,inactive,–,–,–,inactive,inactive,inactive,inactive,inactive,inactive,inactive,inactive,inactive,–,–
CCOP(=O)(CN(CCO)CCO)OCC,inactive,inactive,inactive,inactive,–,–,–,inactive,inactive,inactive,inactive,–,inactive,–,inactive,inactive,–,–
CCOC(=O)NC(C)(C)Cc1ccc(Cl)cc1,inactive,inactive,inactive,inactive,–,–,–,–,inactive,inactive,–,4.36 µM (active),15.5 µM (active),inactive,inactive,inactive,inactive,6.45 µM (active)
NC1(c2ccccc2)CCCCC1,inactive,inactive,inactive,inactive,–,–,–,inactive,inactive,inactive,31.4 µM (active),–,inactive,inactive,inactive,inactive,–,–
CCC(C)C(C)(COC(N)=O)COC(N)=O (centres undefined),inactive,inactive,inactive,inactive,–,–,–,–,inactive,inactive,inactive,inactive,inactive,–,inactive,inactive,inactive,inactive
CC[C@@H](CO)NC(=O)[C@@H]1C=C2c3cccc4[nH]cc(c34)C[C@H]2N(C)C1,inactive,inactive,inactive,inactive,–,–,–,17.4 µM (active),–,inactive,–,–,–,–,–,inactive,–,–
CC[C@H](O)C(C[C@H](C)N(C)C)(c1ccccc1)c1ccccc1,inactive,inactive,inactive,inactive,–,–,–,–,–,inactive,1.44 µM (active),inactive,inactive,inactive,–,–,inactive,inactive

# Source: PubChem BioAssay (Tox21)
